# Screening results (PubChem BioAssay)
# SENP8 block-1: SENP8 protease inhibition. Q96LD8. purified SENP8, Z-RLRGG-aminoluciferin cleavage, luminescence. inhibition, % at 10 µM. 1.2% of 330,000 active; in the data active means inhibition above about 50%
# SENP8 block-2: blocks human SENP8 cleavage of Nedd8 substrate; inhibition, % at 20 µM; recombinant SENP8, Nedd8 substrate fluorescence; Q96LD8; 0.64% of 360,000 active; AID 602440; in the data active means inhibition mostly above about 40%, no sharp cut-off; inactive means mostly below about 27%
# C8 TRAIL sens: sensitizes caspase-8 expressing cells to TRAIL; inhibition (viability loss, TRAIL sensitization), % at 10 µM; AID 624354; NB7+C8 cells + TRAIL, ATPlite viability luminescence; 1% of 360,000 active;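 active means compounds causing at least 50% loss of cell viability in the single-dose screen, relative to plate controls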
# SENP6 inh: inhibitors of human SENP6 protease. Q9GZR1. Recombinant SENP6 catalytic domain, aminoluciferin luminescence. inhibition, % at 10 µM. 1.8% of 330,000 active;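 active means inhibition above about 50% at the single tested dose, limit read from the data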;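 further: plate controls were DMSO wells with enzyme for no effect and DMSO wells lacking enzyme for full effect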
# SENP7 block: inhibitors of human SENP7 protease; 1.5% of 330,000 active; Q9BQF6; inhibition, % at 5 µM; AID 434973; recombinant SENP7, Z-RLRGG-aminoluciferin luminescence, 40 min;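 active means inhibition above about 50% at the single test dose, limit read from the data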;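 further: plate controls were DMSO with enzyme for no effect and no enzyme buffer wells for full effect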
# Target sequence (Q9BQF6 706-1050 limits assumed): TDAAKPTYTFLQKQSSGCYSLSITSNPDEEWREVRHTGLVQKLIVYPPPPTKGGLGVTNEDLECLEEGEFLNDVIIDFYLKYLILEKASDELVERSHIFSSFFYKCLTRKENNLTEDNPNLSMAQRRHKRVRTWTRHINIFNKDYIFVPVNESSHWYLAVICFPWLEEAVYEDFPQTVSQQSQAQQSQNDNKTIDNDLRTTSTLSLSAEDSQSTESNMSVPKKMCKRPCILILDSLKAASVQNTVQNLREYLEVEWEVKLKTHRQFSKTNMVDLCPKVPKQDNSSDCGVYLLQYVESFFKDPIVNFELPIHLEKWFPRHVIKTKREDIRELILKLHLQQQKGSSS
# PPC-1+TRAIL kill: PPC-1 cancer cell killing with TRAIL present | PPC-1 cells + TRAIL, ATPLite viability luminescence | cell killing (% activity), % at 4 µM or 5 µM | 0.41% of 220,000 active | AID 1443;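 active means cell killing above 50% in the first pass at 4 µM, then a duplicate retest at 5 µM averaging 50% or more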;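 further: plate controls were cells with TRAIL plus DMSO for no effect and medium-only wells lacking cells for full effect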
# SENP8 conf: human SENP8 inhibition, confirmed | shares compounds with SENP7 block | Recombinant SENP8, Z-RLRGG-aminoluciferin luminescence, 60 min | inhibition, % at 12.5 µM | 40% of 6,200 active;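 active means mean inhibition across replicates above about 50%, limit read from the data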
# SENP6 confirm: human SENP6 inhibition, confirmed; shares compounds with SENP7 block; recombinant SENP6, Z-RLRGG-aminoluciferin luminescence; inhibition, % at 12.5 µM; 58% of 6,200 active
# SENP7 confirm: human SENP7 inhibition, confirmed; shares compounds with SENP7 block; inhibition, % at 12.5 µM; recombinant SENP7, Z-RLRGG-aminoluciferin luminescence, 40 min; 69% of 6,200 active
# Casp3 SENP sel: caspase-3 inhibition (SENP selectivity assay); 60% of 6,200 active; shares compounds with SENP7 block; inhibition, % at 12.5 µM; purified caspase-3, Z-DEVD-aminoluciferin luminescence, 60 min;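 active means mean inhibition above about 50%, limit read from the data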;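 further: plate controls were enzyme with DMSO for no effect and wells without caspase-3 for full effect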
# Target sequence (P42574 28-227 limits assumed): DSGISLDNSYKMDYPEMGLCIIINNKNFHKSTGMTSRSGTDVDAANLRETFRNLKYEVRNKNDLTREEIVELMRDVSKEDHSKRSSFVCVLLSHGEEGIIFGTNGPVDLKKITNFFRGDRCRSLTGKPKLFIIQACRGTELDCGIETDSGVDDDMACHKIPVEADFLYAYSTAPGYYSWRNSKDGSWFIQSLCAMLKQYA
# Luc interf: interferes with luciferase luminescence in SENP counter-screen; inhibition, % at 12.5 µM; shares compounds with SENP7 block; Pre-incubated SENP8/Z-RLRGG-aminoluciferin, luciferase luminescence interference; AID 488919; 39% of 6,200 active;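 active means mean inhibition above about 50% when retested at one dose, limit read from the data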;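 further: plate controls were DMSO wells with completed reaction for no effect and substrate without enzyme for full effect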
# * marks the source's active call; other numbers are inactive results; i = inactive; · = no result shown. Only some compounds are listed: those with a hit (about 3% of all), similar ones and a draw of the others.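 How the source made its calls, unless noted: active means mean inhibition above about 50% in the one-dose retest (limit read from the data); inactive means the rest.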
SMILES,SENP8 block-1,SENP8 block-2,C8 TRAIL sens,SENP6 inh,SENP7 block,PPC-1+TRAIL kill,SENP8 conf,SENP6 confirm,SENP7 confirm,Casp3 SENP sel,Luc interf
Cc1ccc2[nH]c(O)c(N=Nc3ccccc3C)c2c1,-16,-47,10,-38,-6,·,·,·,·,·,·
Oc1ccc(NCc2ccccc2OCc2ccccc2F)cc1,20,76*,-5,60*,31,12,17,20,5,7,5
O=C(NC1CCCCC1)c1n[nH]c2c1CCCCC2,84*,12,78*,89*,90*,·,86*,86*,97*,94*,73*
COc1cc(NC(=O)CN2C(=O)C(C)N(c3ccc(C)cc3)C2=O)cc(OC)c1 (centres undefined),-2,8,-3,-17,7,·,·,·,·,·,·
CC(=O)Nc1ccc2c(c1)nc(C)n2Cc1ccccc1,-3,8,-6,0,-5,·,·,·,·,·,·
C/C(=N\OC(=O)c1c(-c2ccccc2Cl)noc1C)c1ccncc1,1,1,-10,0,4,14,·,·,·,·,·
O=C(O)c1cccc(S(=O)(=O)Nc2ccccc2C(=O)NCCc2ccccc2)c1,10,-26,8,-3,-7,·,·,·,·,·,·
COc1ccc(N(CC(=O)NCc2ccc3c(c2)OCO3)S(C)(=O)=O)cc1OC,-6,5,-24,-12,94*,16,2,0,-2,-2,-2
Cc1cc2nn(-c3cccc4ccccc34)nc2cc1N,-4,-353,-5,13,12,23,·,·,·,·,·
Nc1c(-c2ccccc2)cnc2c(-c3ccccc3)cnn12,5,i,84*,43,74*,·,8,19,50*,55*,2
Cc1ccccc1-c1nnc(-c2ccccc2)o1,83*,17,21,87*,83*,34,78*,88*,98*,84*,74*
COc1ccc(NS(=O)(=O)c2cc(NS(=O)(=O)c3cc(C(=O)O)ccc3OC)ccc2C)cc1,·,3,1,·,·,·,·,·,·,·,·
CC(=O)N1N=C(c2ccco2)CC1c1cccs1 (centres undefined),-7,5,6,6,-9,-5,·,·,·,·,·
CSc1ccc(CCNS(=O)(=O)c2csc(C(N)=O)c2)cc1,8,-21,4,-9,4,·,·,·,·,·,·
c1ccc(-c2ncc(-c3ccn[nH]3)s2)cc1,83*,-387,43,91*,91*,24,84*,85*,98*,87*,59*
COc1cc2ccccc2cc1C(=O)Nc1ccc(O)cc1,44,-89,39,63*,57*,·,8,37,87*,60*,3
Clc1ccc(-c2nnc(-c3ccccc3Cl)o2)cc1,50*,6,47,83*,87*,24,4,45,52*,39,23
O=C(Nc1ccc2[nH]c(=S)sc2c1)Nc1ccccc1F,95*,-6,22,97*,99*,17,99*,100*,104*,98*,90*
O=C(Nc1cccs1)Nc1ccc(Br)cc1F,11,4,6,64*,13,21,22,22,61*,23,22
O=C(O)c1ccc([N+](=O)[O-])c2c1C(=O)c1ccccc1C2=O,-6,18,-11,-7,-4,·,·,·,·,·,·
COc1ccccc1Nc1nc(-c2cccnc2)cs1,50*,16,9,67*,53*,·,-26,39,78*,42,60*
CCOc1ccc(NC(=O)Nc2cccnc2)cc1,22,18,58*,60*,58*,49,22,24,75*,74*,47
COc1ccc(CNC(=O)C2CCCN2C(=O)NCc2ccccc2)cc1 (centres undefined),-7,11,-13,0,-5,·,·,·,·,·,·
CN1CCc2nc(SCC(=O)Nc3cccc(F)c3)c(C#N)c(-c3cccs3)c2C1,57*,34,-10,77*,60*,25,1,0,-4,-2,-8
COC(=O)C1=NNC2(C)C(=O)N(c3ccc(C)cc3)C(=O)C12 (centres undefined),-3,16,3,-9,-4,12,·,·,·,·,·
SMILES,SENP8 block-1,SENP8 block-2,C8 TRAIL sens,SENP6 inh,SENP7 block,PPC-1+TRAIL kill,SENP8 conf,SENP6 confirm,SENP7 confirm,Casp3 SENP sel,Luc interf
O=C(N/N=C\c1c(O)ccc2ccccc12)c1ccc(O)cc1,1,-62,21,-21,9,·,·,·,·,·,·
CCOC(=O)c1c(NC(=O)c2cc(-c3cccc(O)c3)on2)sc(C(C)=O)c1C,-3,-31,41,1,-10,-4,·,·,·,·,·
c1ccc(-c2nnc(-c3ccco3)o2)cc1,16,-78,2,47,44,18,·,·,·,·,·
COC(=O)Cc1nnc(NC(=O)c2ccccc2)s1,-1,14,5,-19,-6,14,·,·,·,·,·
Cc1ccc(-c2nc(-c3ccncc3)no2)cc1,·,14,27,·,·,·,·,·,·,·,·
Cc1ccccc1N1CC(=O)N(c2ccccc2C)CC1=O,0,26,16,1,2,9,·,·,·,·,·
O=C(c1cc(-c2ccc(Cl)cc2)on1)N1CCCC1,33,20,42,56*,33,·,18,13,32,22,-2
Cc1ccc(S(=O)(=O)Nc2cccc(-c3ccc(N4CCCCCC4)nn3)c2)cc1C,-10,-10,11,-6,5,·,·,·,·,·,·
O=C(Nc1ccc(Cl)c(Cl)c1)Nc1ccccc1C(=O)O,98*,-262,63*,100*,101*,14,4,101*,104*,100*,100*
S=C(Nc1ccc(Cl)cc1)Nc1cccc2cnccc12,85*,-156,10,92*,62*,16,9,56*,28,7,6
CN=c1scc(-c2cccs2)n1/N=C/c1ccc(O)c(O)c1O,82*,30,91*,79*,57*,38,95*,95*,99*,80*,82*
Cc1ccc(CN(CC(=O)NCCc2ccccc2)C(=O)c2csnn2)cc1,8,5,-16,18,2,·,·,·,·,·,·
Nc1ccccc1C#Cc1ccc([N+](=O)[O-])cc1,42,31,26,62*,47,·,46,46,81*,39,22
